# CCHF vOTU inh – blocks the CCHF virus ovarian tumor domain protease; CCHFV vOTU protease, Pep-AMC fluorescence; inhibition, % at 11.5 µM; 370,000 tested, 0.55% active; AID 651958
# RecA splice inh – Mtb RecA intein splicing inhibition. inhibition, % (no concentration beside the values). cell-free RecA intein splicing, fluorescence. 290,000 tested, 0.75% active; in the data active = inhibition above about 30%
# Mtb FBA inh – inhibits M. tuberculosis FBA enzyme; P9WQA3; purified M. tuberculosis FBA, fluorescence read-out; inhibition, % at 1 µM; 360,000 tested, 2.3% active; AID 588726; in the data active = inhibition above about 27%
# GDH-TPI inh – counter-screen for M. tuberculosis FBA inhibitors: GDH-TPI coupled enzymes; GDH-TPI coupled enzyme counterscreen, NADH absorbance; inhibition, % at 4.8 µM; 360,000 tested, 1.2% active
# A number is an active result; i = inactive; nt = not tested or not shown; + = active, no number. Sampled rows, rich in hits. Any-hit rate of the full collection: about 4.2%. Cut-off read from the data, not from the text of the source, unless noted: active = inhibition above about 30%; inactive = the rest.
SMILES,CCHF vOTU inh,RecA splice inh,Mtb FBA inh,GDH-TPI inh
Cc1ccc(NS(=O)(=O)c2ccc(-n3cccn3)cc2)c(Cl)c1,i,nt,i,i
CCN(CC)c1ccc(/C=C/c2cccc[n+]2C)c(OC)c1,i,i,i,i
COc1ccc(Nc2ncnc3ccccc23)cc1,i,i,i,i
COCc1cc(=O)n2[nH]c(C)nc2n1,i,i,i,i
O=C1C(=NO)CC(c2ccccc2)N1c1ccccc1 (centres undefined),i,nt,i,i
CC(C)C(C#CC1CC1)N(Cc1ccc2c(c1)OCO2)C(N)=NC(=O)/C=C/c1ccccc1 (centres undefined),i,nt,nt,nt
CC1(C)CC(=O)c2sc(NC(=O)CN3CCCCC3)nc2C1,i,i,i,34
COc1cc(/C=N/NC(=O)c2nc3ccccn3c2C)cc(OC)c1O,i,i,i,i
COCC(=O)N/N=C(\C)CC(=O)Nc1ccccc1C(N)=O,i,i,55,i
C#CCCc1cocc1/C=[N+](\[O-])c1ccc(C(=O)OCC)cc1,i,nt,i,i
CCCCNC(=O)c1nc(C2CCN(S(=O)(=O)c3ccccc3C(F)(F)F)CC2)oc1-c1ccccc1,i,nt,i,nt
NC(=N\N=Cc1ccco1)/C(N)=N/N=Cc1ccco1,i,nt,i,58.1
COc1c(Cl)cc(C(=O)NCc2ccco2)cc1Cl,i,nt,i,i
COC(=O)c1ccccc1NC(=O)/C=C/c1cc(OC)c(OC)c(OC)c1,i,i,i,36.2
O=C(/C=C/c1ccccc1)c1c[nH]c2ccccc12,i,nt,i,i
C=COC(=O)c1sc2nc(C)cc(C)c2c1N,i,i,134.2,i
OCC[C@@H]1C[C@H](O)[C@@H](O)[C@@]2(OCCc3cc(C(F)(F)F)ccc32)O1,i,nt,nt,nt
c1ccc(CN2CCN(Cc3cn4cccnc4n3)CC2)cc1,i,i,i,i
C=CCN(CC=C)S(=O)(=O)c1ccc(NC(=S)NC(=O)/C=C/c2ccccc2)cc1,i,i,i,31.1
Cc1cccc(-c2ccc(C=Nc3c(C)n(C)n(-c4ccccc4)c3=O)o2)c1,i,i,i,37
O=C(C[n+]1cccc2ccccc21)c1ccc(Cl)cc1,i,i,125,i
CCc1cc(=O)oc2c3c(cc(OCC(=O)Nc4cccnc4)c12)OC(C)(C)CC3,i,i,34.2,i
COC(=O)C(C)Sc1ncnc2c1nnn2-c1ccc(F)cc1 (centres undefined),i,53,i,i
CCc1ccc(N2CC(C(=O)OCC(=O)N(CC)c3c(N)n(Cc4ccccc4)c(=O)[nH]c3=O)CC2=O)cc1 (centres undefined),i,nt,i,i
COc1cc(OC)c2c(C)c(Cl)c(=O)oc2c1,i,i,124,i
SMILES,CCHF vOTU inh,RecA splice inh,Mtb FBA inh,GDH-TPI inh
O=C1/C(=C\c2ccc(O)cc2)SC(=S)N1/N=C/c1ccc(O)cc1,i,i,i,38
CCC(NC(=O)Cc1c(C)c2cc3c(cc2oc1=O)OC(C)(C)CC3)C(=O)O (centres undefined),i,i,+,i
COc1ccc(C(C)c2cn(C)c3ccccc23)cc1 (centres undefined),i,nt,nt,nt
O=c1c2ccccc2nc2n1CCc1c-2[nH]c2ccccc12,i,nt,i,i
O=C(C[C@@H]1C/C=C\C[C@H](Cc2ccc(F)cc2)C(=O)OC[C@@H](c2ccccc2)NC1=O)NCCO,i,nt,i,i
Cc1ccc(/C=N/NC(=O)c2ccc(Br)o2)s1,i,i,i,31
CN(C)c1ccc(C2Nc3ccccc3C(=O)N2CCN2CCNC2=O)cc1 (centres undefined),i,i,i,i
CCCCOc1ccccc1C(=O)NNC(=S)NC(=O)c1ccccc1[N+](=O)[O-],i,i,i,31
CCc1cc(=O)oc2c3c(cc(OCC(=O)NCCCCCC(=O)O)c12)OC(C)(C)CC3,i,i,+,i
CC(=O)c1c(N2CCOCC2)nc(=S)n(-c2ccc([N+](=O)[O-])cc2)c1C,i,i,i,i
Nc1nc2ccccc2n1S(=O)(=O)c1ccc(Cl)cc1,i,nt,i,i
COc1ccc(/C=N/NC(=O)c2c(C)nc3ccccn23)cc1[N+](=O)[O-],i,i,i,38
Cc1cc(=O)oc2cc(O)cc(OCc3ccccc3)c12,i,nt,+,31
COc1cc(/C=C/c2nc3ccccc3c(=O)[nH]2)ccc1O,i,nt,i,41
COc1ccc(/C=C2\Oc3cc(OC(=O)N4CCOCC4)ccc3C2=O)c(OC)c1,i,i,i,31
COC(=O)c1sc(Nc2ccccc2)nc1C,i,i,i,32.5
CCOC(=O)c1sc(NC(=O)c2ccco2)nc1-c1ccccc1,i,i,i,34.7
CSc1nncc(-c2ccc(F)c(F)c2)n1,i,i,i,i
COc1ccc(C2=Nn3c(nnc3-c3ccco3)SC2)cc1OC,i,i,i,37
CCOc1cc(/C=N/NC(=O)CCn2nc(C)cc2C)ccc1O,i,i,i,i
C[C@H]1CN([C@@H](C)CO)C(=O)CCCn2nncc2CO[C@@H]1CN(C)S(=O)(=O)c1cccc(F)c1,i,nt,i,i

# Bioassay records (PubChem)
